# Source: PubChem BioAssay (NCI)
# The panel holds about 79,000 compounds, 15% with a hit somewhere; the sample as a whole holds those more often. Unmarked numbers belong to inactive results. Cut-off read from the data, not from the text of the source: active = growth inhibition above about 70%; inactive = the rest.
# Assay: NCI Yeast Anticancer Drug Screen. Data for the mlh1 rad18 strain (AID 175)
# Conditions: S. cerevisiae mlh1 rad18 strain growth inhibition; at 50.0 µM; hits give high values
# How it was run: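 A repair-deficient yeast strain is exposed to test compound, and growth is scored relative to vehicle-treated controls.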
row,Structure (SMILES),growth inhibition
1,O=c1c2c([nH]n1-c1ccccc1)-c1ccccc1CS2,28.9%
2,O=C1CN(c2ccccc2)CC(=O)N2C(c3ccccc3)CCCN12 (stereo not given),3.35%
3,COC(=O)C1(C)CCCC2(C)C3CCC(C(C)C)CC3CCC12 (stereo not given),8.65%
4,COC(=O)C1(C2CCCCCCC2=O)NC(=S)NC(=O)C1C#N (stereo not given),-4.05%
5,CC1(Cn2ccc(=O)[nH]c2=O)CC(C2(C)OCCO2)C(=O)O1 (stereo not given),-14.4%
6,CN(C)Cc1ccccc1COC(=O)c1ccc(Cl)cc1,20.9%
7,Cc1ccc(S(=O)(=O)OCC2C(COS(=O)(=O)c3ccc(C)cc3)C3C4C5C2C2C3C4C52)cc1 (stereo not given),-21.5%
8,O=C(O)COc1ccccc1OCC(=O)O,1.2%
9,Cc1cc(C=O)c(C)[nH]1,-4.4%
10,CCc1ccc(/C(C#N)=C/c2ccc(N(C)CCC#N)cc2)cc1,-23.9%
11,CC(=O)NC(C(=O)NC(CSCc1ccccc1)C(=O)O)=C(C)C (stereo not given),-11.3%
12,CC1=CC2OC3C(OC(=O)c4ccccc4)C(OC(=O)c4ccccc4)C(C)(C2(COC(=O)c2ccccc2)CC1)C31CO1 (stereo not given),17.7%
13,Nc1[nH]c(=S)[nH]c(=O)c1N=Nc1c(Br)cc(S(N)(=O)=O)cc1Br,0.25%
14,CCCCCCC1=CC(=O)CC(=O)C1,4.25%
15,C/C(=N/NC(N)=O)C(=O)O,13.7%
16,Cc1cc([N+](=O)[O-])c(NCCOC(=O)c2ccc([N+](=O)[O-])cc2)c([N+](=O)[O-])c1,-10.7%
17,COc1cc(OC2OC(CO)C(O)C(O)C2O)c2c(O)c3c(=O)cc(C)oc3cc2c1 (stereo not given),3.8%
18,CCCOC(=O)O[C@H]1CC[C@@]2(C)C(=CC[C@H]3[C@@H]4CC[C@H]([C@H](C)CCCC(C)C)[C@@]4(C)CC[C@@H]32)C1,-34.4%
19,O=C(NC(=S)Nc1cc(C(F)(F)F)ccc1Cl)c1ccccc1F,4.95%
20,OCCN(CCO)c1ncnc2c1ncn2CCc1ccccc1,-2.25%

row,Structure (SMILES),growth inhibition
1,Cc1nc2c(=O)[nH]c(=O)[nH]c2[nH]c1=O,-16.4%
2,COC(=O)C(=O)c1c(C(=O)OC)nc2[nH]n(-c3ccccc3)c(=O)c2c1Cc1ccccc1,8.25%
3,CCC1=CC(C(O)CC(C)C)C(C)(Cc2ccc(CC)cn2)NC1c1ccccc1 (stereo not given),50.3%
4,CNC(=S)SC1=NS(=O)(=O)c2ccccc2N1,23.4%
5,O=C(NC(=O)c1c(F)cccc1F)Nc1ccc(Br)cc1,23.4%
6,CCCCN(C)CC(C)O (stereo not given),-22.2%
7,COc1ccc(C2CC(=O)Oc3cc4c(cc32)OCO4)cc1 (stereo not given),-15.9%
8,COc1cc(C(=O)C/C(CCC(=O)Nc2ccc(Cl)cc2Cl)=N/Nc2nnc(C)n2N)ccc1O,-5.05%
9,COc1ccc(C2CCCCCC2OS(=O)(=O)c2ccc(C)cc2)c(OC)c1OC (stereo not given),-9%
10,CC1(C(=O)O)CCC2(C)CCC3(C)C(=CC(=O)C4C5(C)CCC(OC6OC(C(=O)O)C(O)C(O)C6OC6OC(C(=O)O)C(O)C(O)C6O)C(C)(C)C5CCC43C)C2C1 (stereo not given),19.2%
11,CC(=O)N1c2cc(N=NN(C)C)ccc2NC(=O)CC1C (stereo not given),34.3%
12,C/C(CC(=O)N(C(C)C)C(C)C)=N\NC(=O)c1ccncc1,13.8%
13,Nc1cc2c(cc1Br)-c1cc(Cl)c(Cl)cc1C2=O,-11.5%
14,CCCc1ccccc1NC(=O)NCCCl,5.6%
15,COC(=O)C1=C(C)N(NC(=O)c2ccccc2)C2(O)CCCC(=O)C12C (stereo not given),23.9%
16,CCCCCCC1CCCCC1,-20%
17,CC1NC(=O)c2c(-c3ccccc3)nn(-c3ccccc3)c2NC1=O (stereo not given),-33.2%
18,S=C(S)N(Cc1ccccc1)Cc1ccccc1 (tested in a mixture with another compound),-2.05%
19,CSc1ccc(C2OC(=O)c3ccccc32)c2ccccc12 (stereo not given),5.1%
20,CCOC(=O)C(NC(=O)Cc1ccccc1)C(=O)O (stereo not given),3.35%
